# Mdm2-MdmX inh – human Mdm2/MdmX binding inhibition; O15151+Q00987; SaOS-2 split-luciferase Mdm2/MdmX complementation, luminescence; inhibition, % at 8 µM; 330,000 tested, 3% active;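 active = inhibition of at least 50% at 8 µM in the primary screen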
# Target sequence (O15151 whole entry, looked up): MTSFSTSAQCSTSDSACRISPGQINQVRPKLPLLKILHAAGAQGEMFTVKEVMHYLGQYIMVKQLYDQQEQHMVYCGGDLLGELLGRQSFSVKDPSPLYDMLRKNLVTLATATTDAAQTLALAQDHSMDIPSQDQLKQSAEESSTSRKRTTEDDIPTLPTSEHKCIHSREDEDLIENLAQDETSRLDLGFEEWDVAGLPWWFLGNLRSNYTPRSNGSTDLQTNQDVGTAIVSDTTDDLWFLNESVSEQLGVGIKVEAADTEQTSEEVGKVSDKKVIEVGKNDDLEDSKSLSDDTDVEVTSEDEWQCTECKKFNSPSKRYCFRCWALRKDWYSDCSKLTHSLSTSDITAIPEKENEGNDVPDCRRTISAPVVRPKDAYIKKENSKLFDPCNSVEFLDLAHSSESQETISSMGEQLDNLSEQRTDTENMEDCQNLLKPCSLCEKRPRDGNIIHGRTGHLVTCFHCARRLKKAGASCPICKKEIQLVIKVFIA
# Target sequence (Q00987 whole entry, looked up): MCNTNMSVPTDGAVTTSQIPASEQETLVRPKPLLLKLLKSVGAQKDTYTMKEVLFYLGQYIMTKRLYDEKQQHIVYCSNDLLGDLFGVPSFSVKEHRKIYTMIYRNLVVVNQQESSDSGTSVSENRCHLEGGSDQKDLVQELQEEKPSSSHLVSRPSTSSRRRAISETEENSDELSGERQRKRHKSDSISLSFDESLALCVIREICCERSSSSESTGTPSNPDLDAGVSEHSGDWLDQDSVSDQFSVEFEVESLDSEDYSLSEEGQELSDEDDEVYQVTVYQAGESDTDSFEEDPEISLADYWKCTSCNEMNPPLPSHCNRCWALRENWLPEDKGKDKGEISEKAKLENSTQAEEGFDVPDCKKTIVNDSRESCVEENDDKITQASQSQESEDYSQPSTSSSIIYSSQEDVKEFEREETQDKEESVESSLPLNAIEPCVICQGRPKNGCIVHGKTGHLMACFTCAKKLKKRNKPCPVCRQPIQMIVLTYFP
# SKKanGAS inh – SKKanGAS growth inhibition | inhibition, % at 7.5 µM | AID 1662 | 300,000 tested, 1.3% active | S. pyogenes SKKanGAS, kanamycin growth, BacTiter-Glo, 6 h;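 active = mean replicate score, as percent of positive control median, at least 50; inconclusive = mean below 50 but one replicate at or above 50; inactive = mean and every replicate below 50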;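 note: strain carries kanamycin resistance gene driven by streptokinase promoter and grows in 40 µg/ml kanamycin; loss of luminescence reflects streptokinase promoter inhibition or plain growth inhibition; 0% = median of DMSO wells and 100% = positive control at its reference dose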
# Calb FLC – C. albicans growth modulation with fluconazole; C. albicans CaCi-2 (fluconazole-resistant clinical isolate) + fluconazole, Alamar Blue growth, 48 h; growth inhibition, % (concentration not given with the values); 300,000 tested, 0.57% active;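 active = growth inhibition above about 58% in most replicates, limit read from the data, passing the limit was not always enough; inconclusive = exactly half the replicates above a set limit; inactive = most replicates below a set limit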;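 note: all wells also contain fluconazole at 8 µg/ml as a sub-toxic cotreatment; 0% = median of DMSO wells and 100% = median of geldanamycin control wells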
# CSC inhib – blocks cancer stem cells; 300,000 tested, 1.1% active; AID 2717; cancer stem cell-like cells viability, luminescence; inhibition, % at 7.5 µM; in the data active = inhibition above about 75%; inconclusive = no clear call, values can overlap the other calls; tested in HMLE shEcad cells
# MPTP block – permeability transition pore inhibition | isolated mouse mitochondria, Ca2+ swelling absorbance, 30 min | inhibition, % at 10 µM | 360,000 tested, 1.4% active;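 active = inhibition of 50% or more, scaled per plate between neutral and stimulator controls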;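 note: 0% = DMSO wells given calcium and 100% = 1 mM EGTA wells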
# Beta cell apopt – beta cell apoptosis inhibition | INS-1E cytokine-induced death, ATP luminescence, 48 h; percent of positive-control rescue, neutral wells zero | protection from apoptosis, % (concentration not given with the values) | 300,000 tested, 0.8% active | AID 435005;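 active = Every replicate reaches about 75%, or at least half do and their mean reaches it too, limit read from the data; inconclusive = At least half of replicates reach the limit but their mean does not; inactive = Under half of replicates reach the limit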;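 note: 0% = cytokine-treated negative control wells and 100% = positive control rescue; higher means more ATP so stronger rescue from cytokine killing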
# Mdm2 MdmX conf – human Mdm2/MdmX binding inhibition, confirmed; shares compounds with Mdm2-MdmX inh; luminescent assay; inhibition, % at 8 µM; 10,000 tested, 55% active; AID 489028; in the data active = inhibition above about 40%
# FLuc counter – inhibits full-length luciferase, flagging false Mdm2/MdmX hits; 6,200 tested, 77% active; shares compounds with Mdm2-MdmX inh; SaOS-2 full-length luciferase counterscreen, luminescence; AID 504607; inhibition, % at 8 µM;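 active = mean inhibition at 8 µM reaching about 37%, which flags the compound as non-specific, limit read from the data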;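 note: p53-null SaOS-2 cells with luciferase driven by a doxycycline-inducible promoter; compound on cells about two nights before reading with doxycycline added after day one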
# * marks the source's active call; other numbers are inactive results; ? = inconclusive; · = no result given; ! = a repeat was not active. Compounds with a hit are over-represented: about 5.4% of the library has one in this group of screens.
SMILES,Mdm2-MdmX inh,SKKanGAS inh,Calb FLC,CSC inhib,MPTP block,Beta cell apopt,Mdm2 MdmX conf,FLuc counter
CCCCCCOc1ccc(/C(C)=N/NC2=NCCN2)cc1[N+](=O)[O-],52*,7,?,?,-1,57,71*,106*
CC(=O)Nc1ccc2c(CN3C(=O)NC(C)(c4ccc(C)cc4)C3=O)cc(=O)oc2c1 (stereo unspecified),25,-1,-1,-3,1,-3,·,·
CC(C)(C)c1ccc(S(=O)(=O)NCCOCC(F)(F)C(F)F)cc1,8,-13,-1,-6,4,2,·,·
CCOC(=O)c1ccc(NC(=O)C2(N3C(=O)c4ccccc4C3=O)CCCC2)cc1,·,·,·,·,0,·,·,·
CCN(c1ccccc1)S(=O)(=O)c1ccc(Oc2ccc(-n3ccnc3)cc2)nc1,59*,8,1,-6,2,13,58*,63*
COc1ccc(/C=C/C(=O)OCc2nc3ccccc3c(=O)[nH]2)c(OC)c1,20,4,-7,-11,3,-7,·,·
COc1ccccc1NS(=O)(=O)c1cc(NC(=O)c2sccc2C)ccc1N1CCOCC1,19,3,5,0,4,33,·,·
CCOc1cc(CNc2ccc(Br)cc2)cc(Br)c1OCC(=O)NC(C)(C)C,56*,19,19,?,14,19,24,·
COc1ccc(N(Cc2cc3cc(OC)ccc3[nH]c2=O)S(=O)(=O)c2ccc(NC(C)=O)cc2)cc1,77*,12,1,33,-2,3,71*,65*
O=C(NC1=NCCS1)C1COc2ccccc2O1 (stereo unspecified),80*,3,-5,·,-2,-20,81*,34
C=C[C@@H]1c2cccc(C)c2N(S(=O)(=O)c2ccc(C)cc2)[C@H](c2ccc(OC(C)=O)cc2)C1(C#N)C#N,51*,·,·,107*,0,2,-4,·
CC1=CC(C)(C)N(S(=O)(=O)c2ccc(C)cc2)c2ccc(C)cc21,54*,5,9,·,2,·,61*,108*
CCNC(=O)NC(=O)C(C)Oc1ccc(C(=O)OC)cc1 (stereo unspecified),8,-9,5,·,-1,-1,·,·
O=C(NNc1nc(-c2ccc(F)cc2)cs1)c1ccccc1,62*,68*,-6,16,0,-3,49*,50*
O=C(O)Cc1ccc(O)c(O)c1,8,-1,-10,-6,-1,-5,·,·
CCCCCCN(C(=O)CCCCCN1C(=O)NC(c2cccc([N+](=O)[O-])c2)C(C(=O)OCc2ccccc2)=C1C)C(C(=O)NCCCC)c1ccc(OCC(=O)OC)c(C(=O)OC)c1 (stereo unspecified),85*,28,1,-43,·,0,-14,·
Cc1c(NC(=O)C(C)N2C(=O)c3ccccc3C2=O)c(=O)n(-c2ccccc2)n1C (stereo unspecified),37,-1,-20,-7,1,-4,·,·
CCS(=O)(=O)c1ccc(OC)c(N=Nc2ccc(O)c3ncccc23)c1,71*,23,-12,-4,0,108*,54*,50*
S=C(NNc1cccc(Cl)c1)NC1CCCCC1,-9,-11,-21,7,3,-2,·,·
CN(C(=O)c1ccc(NC(=O)Cc2ccc(NC(=O)C3CCCN(C(=O)c4ccccc4)C3)cc2)cc1)C1CCCC1 (stereo unspecified),·,·,·,·,-1,·,·,·
Cc1nc2ccccc2nc1N/N=C/c1ccc(O)cc1,-36,1,7,5,0,1,·,·
Cc1nn(Cc2ccc(Cl)cc2Cl)c(C)c1NC(=O)c1ccc(COc2cc(Cl)ccc2Cl)o1,58*,19,8,4,2,7,-4,·
O=C(NC(=O)N1CCCCC1)c1ccc(Cl)cc1,12,-1,0,1,2,-14,·,·
Cc1cc(Nc2cc(Cl)nc(Sc3ccc(NC(=O)C4CC4)cc3)n2)n[nH]1,69*,31,38,24,0,-7,51*,52*
CCOc1ccccc1NC(=O)c1nc(S(=O)(=O)Cc2cccc(C)c2)ncc1Cl,100*,73*,5,91*,-3,96*,76*,55*
SMILES,Mdm2-MdmX inh,SKKanGAS inh,Calb FLC,CSC inhib,MPTP block,Beta cell apopt,Mdm2 MdmX conf,FLuc counter
CCOc1ccc(NC(=O)CC2C(=O)N(C)C(=S)N2CCCc2ccccc2)cc1 (stereo unspecified),13,2,3,24,1,2,·,·
Cc1onc(-c2ccccc2Cl)c1C(=O)N1CCN(c2ccccc2)CC1,6,0,7,4,0,-6,·,·
CC(C)C[C@@]12C(=O)N(c3cccc(Cl)c3)C(=O)N1[C@H](c1ccc(Br)cc1)[C@@H]1C(=O)N(C(C)(C)C)C(=O)[C@@H]12,50*,·,·,-1,1,11,46*,69*
OC(c1ccccc1)(c1nc(-c2csc3ccccc23)cs1)C(F)(F)F (stereo unspecified),·,·,·,·,2,·,·,·
COc1ccccc1NC(=O)c1ccc(CN(c2cc(Cl)ccc2C)S(=O)(=O)c2ccccc2)cc1,61*,5,-19,-1,6,0,33,·
O=C(CCCN1C(=O)/C(=C\c2cccs2)SC1=S)Nc1ccccc1O,·,·,·,·,4,·,·,·
CCOC(=O)N1CCN(Cc2cc(Cl)c3cccnc3c2O)CC1,64*,66*,116*,19,·,103*,51*,38*
Cc1cccc(Nc2c(-c3ccc(N4CCOCC4)cc3)nc3ncccn23)c1,-9,1,-8,-5,-3,·,·,·
COc1ccc(/C=N/c2oc(-c3ccccc3)cc2C#N)cc1,-9,1,5,-2,2,-2,·,·
CC(C)(C)NC(=O)C(c1ccc(-c2ccccc2)cc1)N(C[C@H]1CC[C@@H]([C@@H]2CC[C@H](CO)O2)O1)C(=O)c1ccc(-c2ccccc2)cc1 (stereo partly specified),88*,·,·,·,-1,·,47*,52*
Cc1ccc(-c2nn3c(-c4ccco4)nnc3c3ccccc23)cc1S(=O)(=O)NCC1CCCO1 (stereo unspecified),53*,15,9,-10,4,24,39,68*
COc1ccc(-c2coc3cc4oc(=O)cc(-c5ccccc5)c4cc23)cc1F,84*,1,2,-6,2,20,58*,55*
COc1ccc(-c2ccnc(-c3ccc(O)cc3)n2)cc1,52*,0,-1,-7,0,0,40,84*
O=C(O)c1ccccc1-c1ccccc1C(=O)Nc1ccc2c(c1)C(=O)c1ccccc1-2,·,·,·,·,0,·,·,·
Cc1cccn2c(=O)c3cc(C(=O)NC4CCCCC4)c(=N)n(Cc4ccc(F)cc4)c3nc12,58*,-4,10,-8,2,5,18,·
COc1ccc(NC(=O)C(CCSC)NC(N)=O)cc1Cl (stereo unspecified),1,3,-3,-2,4,-3,·,·
COc1cccc(N2CCN(C(=O)c3ccc(CS(=O)c4ccc(Cl)cc4)o3)CC2)c1 (stereo unspecified),46,6,-5,49,-1,5,·,·
CCOC(=O)C1(Cc2ccccc2C(F)(F)F)CCN(C2CCN(C(C)C)CC2)CC1,73*,2,-9,23,2,9,59*,54*
Cc1occc1-c1nnc(SCC(=O)N2CC(=O)Nc3ccccc32)n1CC(C)C,2,4,·,·,-3,-3,·,·

# Screening data: PubChem BioAssay, several laboratories
